62 compounds from the antibiotic and cytotoxicity screens of Wong et al. (2023) can be followed below.

The structures appear in SMILES notation. In all, about 39,000 compounds went through this assay and about 1,500 (3.8%) were called active. This is one part of a sample in which actives are shown more often than they occur.

This test has as its system HSkMC (human skeletal muscle cells). As to the kind of experiment: cytotoxicity call (relative viability < 0.9). The following applies: 10 µM.
In the case of `C[C@H]1CN([C@@H](C)CO)C(=O)c2cc(NS(C)(=O)=O)ccc2O[C@H]1CN(C)Cc1ccc2c(c1)OCO2`, the cytotoxicity call is “inactive”. With `O=C(C[C@@H]1CC=CC[C@H](NC(=O)OCC2c3ccccc3-c3ccccc32)C(=O)OC[C@H](Cc2ccccc2)NC1=O)N[C@@H](CO)Cc1ccccc1` the entry was “inactive”; with `C[C@@H]1CCCCO[C@@H](CN(C)C(=O)Nc2ccc(C(F)(F)F)cc2)[C@H](C)CN([C@@H](C)CO)C(=O)c2cc(NS(=O)(=O)c3ccc(Cl)cc3)ccc2O1`, “inactive”. With `C[C@H](CO)N1C[C@H](C)[C@H](CN(C)Cc2ccc(C(F)(F)F)cc2)OCCCC[C@H](C)Oc2ccc(NC(=O)Nc3ccc4c(c3)OCO4)cc2C1=O` the entry was “inactive”; with `COC(=O)C[C@H]1CC[C@@H]2[C@H](COC[C@H](O)CN2S(=O)(=O)c2ccc(F)cc2)O1`, “inactive”. With `COc1ccc(S(=O)(=O)N(C)C[C@H]2Oc3ccc(NC(=O)Cn4cnnn4)cc3CC(=O)N([C@H](C)CO)C[C@@H]2C)cc1` the entry was “inactive”; with `C[C@@H]1CN([C@@H](C)CO)C(=O)c2cccc(NC(=O)C3CC3)c2O[C@@H]1CN(C)Cc1ccc(C(=O)O)cc1`, “inactive”; with `COc1ccc(NC(=O)Nc2ccc3c(c2)C(=O)N([C@H](C)CO)C[C@H](C)[C@H](CN(C)Cc2ccc(C(=O)Nc4ccccc4N)cc2)OCCCC[C@@H](C)O3)cc1`, “inactive”.

In the case of `C[C@H]1CCCCO[C@H](CN(C)C(=O)Nc2ccccc2)[C@@H](C)CN([C@@H](C)CO)C(=O)c2cc(NC(=O)CCC(F)(F)F)ccc2O1`, the cytotoxicity call is “inactive”. With `CC(C)NC(=O)N1Cc2cc(C(=O)NC3CCCCC3)nc(-c3cccc(-c4cccnc4)c3)c2[C@H]1CCO` the entry was “active”; with `CC(C)(C)S(=O)N1Cc2cc(C(=O)N[C@@H]3CCN(Cc4ccccc4)C3)nc(-c3cccc(C#CCC4CCCC4)c3)c2[C@H]1CCO` (stereo partly drawn), “active”. As for `COc1ccc(NC(=O)Nc2ccc3c(c2)CC(=O)N([C@@H](C)CO)C[C@@H](C)[C@H](CN(C)Cc2ccc(Oc4ccccc4)cc2)O3)cc1`, the entry is “active”. `CC(C)NC(=O)N(C)C[C@H]1Oc2c(NC(=O)Nc3ccc4c(c3)OCO4)cccc2C(=O)N([C@H](C)CO)C[C@@H]1C`: the cytotoxicity call was “inactive”.

`C[C@H]1CN([C@@H](C)CO)C(=O)c2cccc(NC(=O)Nc3ccc4c(c3)OCO4)c2O[C@@H]1CN(C)C(=O)Nc1cccc2ccccc12`: the cytotoxicity call was “inactive”. As for `O=C(C[C@H]1CC[C@H]2NC[C@@H](O)COC[C@@H]2O1)NCCN1CCCCC1`, the entry is “inactive”; as for `C[C@@H]1CCCCO[C@@H](CN(C)C(=O)Nc2cccc3ccccc23)[C@H](C)CN([C@@H](C)CO)C(=O)c2cc(NS(=O)(=O)c3cn(C)cn3)ccc2O1`, “inactive”; as for `Cc1[nH]c(/C=C2\C(=O)Nc3ccc(S(=O)(=O)Cc4c(Cl)cccc4Cl)cc32)c(C)c1C(=O)N1CCC[C@@H]1CN1CCCC1`, “active”. As for `C[C@H](CO)N1C[C@H](C)[C@H](CN(C)C(=O)Nc2cccc3ccccc23)Oc2ccc(NC(=O)Nc3ccc(F)cc3)cc2C1=O`, the entry is “inactive”. With `C[C@H]1CN([C@@H](C)CO)C(=O)Cc2cc(NC(=O)Nc3ccccc3)ccc2O[C@@H]1CN(C)Cc1ccc(Oc2ccccc2)cc1` the entry was “active”; with `Cc1ccc(S(=O)(=O)Nc2ccc3c(c2)C(=O)N([C@H](C)CO)C[C@@H](C)[C@H](CN(C)Cc2ccc(Oc4ccccc4)cc2)O3)cc1`, “active”.

For the compound `C[C@H](CO)N1C[C@H](C)[C@@H](CN(C)Cc2ccc(Cl)c(Cl)c2)OCCCC[C@H](C)Oc2ccc(NC(=O)Nc3ccc(C(F)(F)F)cc3)cc2C1=O`, the cytotoxicity call was “active”. Consider `C[C@@H]1CN([C@@H](C)CO)C(=O)c2cc(NC(=O)NC3CCCCC3)ccc2O[C@@H](C)CCCCO[C@H]1CN(C)CC1CCCCC1`, for which the cytotoxicity call is “inactive”. With `C[C@@H]1CN([C@H](C)CO)C(=O)Cc2cc(NC(=O)Nc3ccc4c(c3)OCO4)ccc2O[C@@H]1CN(C)Cc1ccc(Cl)c(Cl)c1` the entry was “active”; with `C[C@H]1CCCCO[C@H](CN(C)Cc2ccccc2)[C@@H](C)CN([C@@H](C)CO)C(=O)c2cc(NC(=O)C3CCCCC3)ccc2O1`, “inactive”.

Turning to `C[C@H](CO)N1C[C@H](C)[C@H](CN(C)Cc2ccc(-c3ccccc3)cc2)Oc2ccc(NS(=O)(=O)c3cccs3)cc2C1=O`, the cytotoxicity call is “inactive”. As for `Cc1cnc2c(c1NCCN(C)C)c(=O)n(C)c(=O)n2C`, the entry is “inactive”; as for `C[C@@H]1CCCCO[C@H](CN(C)Cc2ccc(Cl)c(Cl)c2)[C@H](C)CN([C@@H](C)CO)C(=O)c2cc(NS(C)(=O)=O)ccc2O1`, “inactive”. With `Cc1noc(C)c1NC(=O)N(C)C[C@H]1Oc2ccc(NS(C)(=O)=O)cc2CC(=O)N([C@H](C)CO)C[C@@H]1C` the entry was “inactive”; with `C[C@H]1CN([C@@H](C)CO)C(=O)c2cc(NS(=O)(=O)c3ccccc3)ccc2O[C@@H]1CN(C)Cc1ccc(Cl)c(Cl)c1`, “inactive”. With `COc1c(C)cnc2c1c(=O)n(CC(N)=O)c(=O)n2C` the entry was “inactive”; with `COc1ccc(NC(=O)N(C)C[C@H]2Oc3ccc(NS(=O)(=O)c4c(C)noc4C)cc3C(=O)N([C@H](C)CO)C[C@H]2C)cc1`, “inactive”.

With `C[C@@H]1CCCCO[C@@H](CN(C)C(=O)Nc2ccc3c(c2)OCO3)[C@@H](C)CN([C@H](C)CO)C(=O)c2cc(NC(=O)NC3CCCCC3)ccc2O1`, the cytotoxicity call was “inactive”. As for `O=C(O)c1cc(F)c2nc(N3[C@@H]4CC[C@H]3C[C@@H](OCc3c(-c5ccccc5OC(F)(F)F)noc3C3CC3)C4)sc2c1`, the entry is “inactive”; as for `CCOC(=O)c1c(CN2CCN(c3ccccc3)CC2)n(-c2ccccc2)c2cc(Br)c(OC)cc12`, “inactive”; as for `COC(=O)C=CC(=O)OC`, “inactive”. For `COC(=O)[C@H](Cc1ccccc1)NC(=O)[C@@H](N)CC(=O)O`, the cytotoxicity call was “inactive”.

As to `C[C@H](CO)N1C[C@H](C)[C@H](CN(C)Cc2ccc(-c3ccccc3)cc2)Oc2ccc(NC(=O)Nc3ccc(C(F)(F)F)cc3)cc2C1=O`, the cytotoxicity call is “active”. For the compound `COc1ccc(CC2c3cc(OC)c(OC)cc3CC[N+]2(C)CCC(=O)OCCCCCOC(=O)CC[N+]2(C)CCc3cc(OC)c(OC)cc3C2Cc2ccc(OC)c(OC)c2)cc1OC.O=S(=O)([O-])c1ccccc1.O=S(=O)([O-])c1ccccc1` (stereo not drawn), the cytotoxicity call was “inactive”. `COC(=O)c1c2oc(c1C(=O)OC)C(=O)N[C@H](Cc1ccccc1)Cn1cc(nn1)[C@@H](Cc1ccccc1)NC(=O)N[C@H](COC(=O)NCCCCCC(=O)NO)CC2`: the cytotoxicity call is “inactive”. As for `C[C@@H]1CCCCO[C@H](CN(C)Cc2ccccc2)[C@@H](C)CN([C@H](C)CO)C(=O)c2cc(NS(=O)(=O)c3ccccc3)ccc2O1`, the entry is “inactive”; as for `COCC#Cc1ccc([C@H]2[C@H](CO)N3C(=O)CN(C(=O)CN4CCOCC4)C[C@@H]23)cc1`, “inactive”. As for `CC(C)CC#Cc1cnc2c(c1)C(=O)N([C@H](C)CO)C[C@H](C)[C@@H](CN(C)C(=O)CN1CCOCC1)O2`, the cytotoxicity call was “inactive”.

Consider `C=CCC[C@H](Cc1ccc(F)cc1)C(=O)OC[C@H](Cc1c[nH]c2ccccc12)NC(=O)[C@@H](CC=C)CC(=O)N(CCO)Cc1ccccc1`, for which the cytotoxicity call is “active”. With `CC(C)Cn1c(=O)n(C)c(=O)c2[nH]cnc21` the entry was “inactive”; with `Cc1sc(Nc2ccccc2)nc1-c1ccc(Cl)cc1`, “inactive”. With `C[C@@H]1CN([C@@H](C)CO)C(=O)Cc2cc(NC(=O)Nc3ccc(F)cc3)ccc2O[C@@H]1CN(C)C(=O)Nc1ccc(C(F)(F)F)cc1` the entry was “inactive”; with `Cn1nnnc1SCC(=O)Nc1ncccn1`, “inactive”. As for `CN(C)CC#Cc1ccc([C@H]2[C@@H](CO)N3CCCCN(C(=O)CN(C)C)C[C@H]23)cc1`, the entry is “inactive”. Turning to `COc1ccc(NC(=O)Nc2ccc3c(c2)CC(=O)N([C@@H](C)CO)C[C@H](C)[C@@H](CN(C)Cc2ccc(Oc4ccccc4)cc2)O3)cc1`, the cytotoxicity call is “inactive”. With `C[C@@H]1CN([C@H](C)CO)S(=O)(=O)c2ccc(Br)cc2O[C@@H]1CN(C)S(=O)(=O)c1ccc(F)cc1` the entry was “inactive”.

As to `CCCC#Cc1cnc2c(c1)C(=O)N([C@@H](C)CO)C[C@@H](C)[C@H](CN(C)S(=O)(=O)c1cccc(OC)c1)O2`, the cytotoxicity call was “inactive”. In the case of `COc1ccc(NC(=O)Nc2ccc3c(c2)C(=O)N([C@H](C)CO)C[C@@H](C)[C@@H](CN(C)Cc2ccc(C(F)(F)F)cc2)O3)cc1`, the cytotoxicity call is “inactive”. As for `O=C(C[C@H]1CC[C@@H](NC(=O)c2cccnc2)[C@@H](CO)O1)NCCN1CCCCC1`, the entry is “inactive”. `C[C@H](CO)N1C[C@H](C)[C@H](CN(C)Cc2ccc(Oc3ccccc3)cc2)Oc2ccc(NC(=O)c3ccncc3)cc2C1=O`: the cytotoxicity call is “inactive”. `C[C@@H]1CN([C@H](C)CO)C(=O)CCCn2nncc2CO[C@@H]1CN(C)S(=O)(=O)c1ccc(-n2cccn2)cc1`: the cytotoxicity call is “inactive”. With `C[C@@H]1CCCCO[C@@H](CN(C)Cc2ccccc2)[C@@H](C)CN([C@H](C)CO)C(=O)c2cc(NC(=O)Nc3cccc4ccccc34)ccc2O1` the entry was “inactive”; with `C[C@@H]1CN([C@H](C)CO)C(=O)c2cccc(NS(=O)(=O)c3ccc(Cl)cc3)c2O[C@H]1CN(C)C(=O)Nc1ccc(C(F)(F)F)cc1`, “inactive”; with `CC(C)NC(=O)N(C)C[C@H]1Oc2c(NS(=O)(=O)c3ccc(Cl)cc3)cccc2C(=O)N([C@@H](C)CO)C[C@H]1C`, “inactive”. As for `C[C@H](CO)N1C[C@H](C)[C@@H](CN(C)C(=O)Nc2cccc3ccccc23)OCCCC[C@H](C)Oc2ccc(NC(=O)Nc3cccc4ccccc34)cc2C1=O`, the entry is “inactive”. For `O=C(N[C@@H]1C=C[C@@H](CC(=O)N2CCOCC2)O[C@@H]1CO)c1ccc2c(c1)OCO2`, the cytotoxicity call is “inactive”. With `C[C@H]1CN([C@@H](C)CO)C(=O)Cc2cc(NS(=O)(=O)c3ccccc3)ccc2O[C@@H]1CN(C)Cc1ccc(-c2ccccc2)cc1` the entry was “active”; with `COc1ccc(NC(=O)Nc2ccc3c(c2)C(=O)N([C@H](C)CO)C[C@H](C)[C@H](CN(C)Cc2ccc(Cl)c(Cl)c2)O3)cc1`, “inactive”.
